ChEMBL document CHEMBL3433997, “St. Jude Leishmania screening dataset” (2016)

Assays:
Type in all cases: functional
[1] = target: Solute carrier family 2, facilitated glucose transporter member 1 (Homo sapiens) (UniProt P11166); test: ST_JUDE_LEISH: Cytotoxicity at 2uM final concentration against transgenic Leishmania Mexicana promastigotes LmGLUT1 that are glucose transport deficient and complemented with the human glucose transporter GLUT1. Activity is measured by DNA content using SYBR green in vitro
Chain of Solute carrier family 2, facilitated glucose transporter member 1 (Homo sapiens) (P11166 whole entry): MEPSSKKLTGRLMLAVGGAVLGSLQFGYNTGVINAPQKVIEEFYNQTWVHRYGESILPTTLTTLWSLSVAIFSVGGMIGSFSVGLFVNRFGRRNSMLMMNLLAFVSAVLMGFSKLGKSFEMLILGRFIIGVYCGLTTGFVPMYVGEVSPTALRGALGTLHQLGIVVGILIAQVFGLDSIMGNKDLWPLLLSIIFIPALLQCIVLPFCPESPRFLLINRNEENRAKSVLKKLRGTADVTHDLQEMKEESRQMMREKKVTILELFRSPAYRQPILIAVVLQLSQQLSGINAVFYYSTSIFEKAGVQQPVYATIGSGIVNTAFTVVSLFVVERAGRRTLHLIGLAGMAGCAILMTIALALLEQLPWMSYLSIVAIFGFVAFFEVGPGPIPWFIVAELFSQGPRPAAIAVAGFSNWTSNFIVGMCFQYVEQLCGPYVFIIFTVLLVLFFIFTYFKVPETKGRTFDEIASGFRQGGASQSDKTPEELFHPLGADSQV

[2] = target: Hexose transporter 1 (Plasmodium falciparum) (UniProt O97467); test: ST_JUDE_LEISH: Cytotoxicity at 2uM final concentration against transgenic Leishmania Mexicana promastigotes LmPfHT that are glucose transport deficient and complemented with the Plasmodium falciparum hexose transporter. Activity is measured by DNA content using SYBR green in vitro
[3] = target: Glucose transporter (Leishmania mexicana) (UniProt O61059); test: ST_JUDE_LEISH: Cytotoxicity at 2uM final concentration against transgenic Leishmania Mexicana promastigotes LmGT2 that are glucose transport deficient and complemented with the L. Mexicana glucose transporter 2. Activity is measured by DNA content using SYBR green in vitro

Row | Structure (SMILES) | inhibition [1] [%] | inhibition [2] [%] | inhibition [3] [%]
1 | CC(=O)Nc1ccc(S(=O)(=O)N(Cc2cccc(Oc3ccccc3)c2)C2CCN(C/C=C(\C)CCC=C(C)C)CC2)cc1 | -0.15 | 0.21 | -0.73
2 | N#Cc1ccc(CN2CCCN(Cc3cccc(NC(=O)c4ccc(Cl)c(Cl)c4)c3)CC2)cc1 | 9.73 | 7.09 | 9.89
3 | CCn1cc(-c2nc(-c3cc(OC)cc(OC)c3)no2)c(=O)c2ccccc21 | 12.3 | 6.39 | 2.79
4 | Cc1cc(CN2CCC(N3CC(c4ccccc4)(c4ccccc4)OCC3=O)C2)ccc1O (configuration not stated) | 0.59 | 0.87 | -3.65
5 | CC(CNC(=N)c1cccc(C(=N)NCC(C)Oc2cccc(C3CCCCC3)c2)n1)Oc1cccc(C2CCCCC2)c1 (configuration not stated) | 5.5 | 4.37 | 0.74
6 | O=C(Nc1cccc(-c2cccc(-c3nc4cc(C(F)(F)F)ccc4[nH]3)c2)c1)c1csnn1 | 12.8 | 9.97 | 9.43
7 | O=C(Nc1cccc(CN2CCCN(Cc3ccc4c(c3)OCO4)CC2)c1)c1ccc(Cl)c(Cl)c1 | 6.43 | 5.95 | 8.61
8 | Cc1cc(C(=O)Nc2ccc(C)c(-c3nc(N(C(=O)c4ccc(F)c(C)c4)C4CCNCC4)nc4c3ccc(=O)n4-c3c(F)cccc3F)c2)ccc1F | 1.66 | 0.07 | 0.59
9 | CC(=O)N[C@H](C(=O)Nc1ccc(-c2cccc(-c3nc4cccc(C)c4[nH]3)c2)cc1)C(C)C | 1.35 | 3.2 | 2.45
10 | c1ccc(COc2ccc(C3CCCCC3)cc2)nc1 | 0.38 | 2.32 | 2.1
11 | O=S(=O)(NC1CCN(c2ccnc3cc(Cl)ccc23)C1)c1cccc(F)c1 (configuration not stated) | 10.1 | 9.98 | 11.4
12 | COc1ccc(C2C(C(=O)OC3CCCC3)=C(C)NC3=C2C(=O)CCC3)cc1Br (configuration not stated) | 1.02 | -0.27 | 0.31
13 | COc1cccc(C(=O)C2CC2CN(C)CCC(O)c2ccc(Cl)c(Cl)c2)c1 (configuration not stated) | 3.35 | 3.48 | 4.04
14 | Cn1cnc2c(Nc3ccncc3)nc(-c3ccc(OC(F)(F)F)cc3)nc21 | 2.51 | 1.84 | 2.19
15 | O=C(NCc1ccco1)c1ccc(CN2CCN(C(c3ccccc3)c3ccccc3)CC2)cc1 | 7.85 | 6.41 | 4.79
16 | COc1cc(NC(=O)c2sc(-c3ccc(Cl)cc3)cc2Cl)ccc1OCCN1CCCC1 | 9.58 | 9.57 | 9.29
17 | NCC1(c2nc(-c3ccc(Cl)c(O)c3)c(-c3ccncc3)[nH]2)CCCCC1 | 3.72 | 2.75 | 0.55
18 | COc1cc(C(=O)NC2CCN(Cc3ccccc3)CC2)ccc1-c1nc2c(Cl)cc(C(F)(F)F)cc2[nH]1 | 5.51 | 3.32 | 3.49
19 | O=C(c1cc(C(=O)NC2CCCCC2)c(=O)n(C2CCCCC2)c1)c1cc(F)ccc1O | 2.83 | 1.22 | 1.41
20 | CC(C)c1ccc(CN2CCC(CNC(=O)c3cc(-c4cccc(Cl)c4)cs3)C2)cc1 (configuration not stated) | 1.24 | 3.19 | -0.24
21 | O=C(C=Cc1ccccc1)Nc1ccc(C#CC=Cc2ccc(NC(=O)C=Cc3ccccc3)cc2)cc1 | 2.7 | 2.84 | 2.16
22 | Cc1ccc(-n2c(=O)c3cccnc3n2CC(=O)Nc2cccc(C)c2C)cc1 | 8.07 | 5.98 | 7.74
23 | Cc1cc(N[C@@H](Cc2ccccc2)C(=O)NC2CCCC2)nc(NCc2ccccc2C)n1 | 6.22 | 6.32 | 4.04
24 | O=C(NCCCCN1CCC2c3cccc(O)c3CCC21)c1ccc(-c2ccccc2)cc1 (configuration not stated) | 6.05 | 5.38 | 3.69
25 | COc1ccc2nccc(N3CCC(CCNCc4cc5c(cn4)OCCO5)CC3)c2n1 | -0.34 | 0.24 | 1.72

Row | Structure (SMILES) | inhibition [1] [%] | inhibition [2] [%] | inhibition [3] [%]
26 | Clc1cccc(CNC2CCN(CC3CCCCC3)CC2)c1 | 4.03 | 4.11 | 6.03
27 | Cc1ccc(Cn2ncc(N3CCCNCC3)c(Cl)c2=O)cc1NC(=O)Nc1ccc(-c2ccccc2)cc1 | 3.82 | 4.05 | 4.8
28 | COc1ccc2nc(C)cc(N/N=C/c3cccc([N+](=O)[O-])c3)c2c1 | 8.97 | 7.38 | 7.7
29 | Oc1ccc(CCNCCCCCNCCCc2ccc(Cl)cc2)cc1O | 2.04 | -0.25 | 2.06
30 | Clc1ccc2c(NN=Cc3cccnc3)ccnc2c1 | 6.14 | 0.59 | 5.48
31 | COc1cccc(CNC[C@@H](O)[C@H](Cc2ccccc2)NC(=O)c2cc(C3CCCC3)cc(N3CCCCS3(=O)=O)c2)c1 | 0.71 | 1.78 | 0.92
32 | Cc1ccccc1N1CCN(c2ccc(C(=O)Nc3ccccc3)cn2)CC1 | 9.19 | 7.8 | 3.84
33 | Cc1cnc2cc3c(cc2c1N1CCN(C)CC1)NCC3 | -0.55 | -0.98 | -1.24
34 | CCOc1ccc(CCC(=O)O)cc1OCC | 2.83 | 3.36 | 2.88
35 | C#CCN(Cc1ccc2[nH]c(N)nc(=O)c2c1)c1ccc(C(=O)N[C@@H](CCC(=O)O)C(=O)O)cc1 | 4.21 | 3.35 | 3.66
36 | c1ccc(COc2ccnc(NCCCOc3cccc(CN4CCCCC4)c3)c2)cc1 | 1.52 | 1.04 | -0.05
37 | Cc1cc(Nc2ccc(Cl)c(Cl)c2)n2nc(C)nc2n1 | -1.71 | -1.26 | 0.04
38 | CC1(C)[C@H]2CC[C@@H](CNc3nc(NCCc4c[nH]cn4)nc(Nc4ccc5c(c4)OCO5)n3)[C@@H]1C2 | 2.49 | 0.99 | 0.68
39 | CCOc1c(Br)cc(C)cc1CNCCCNc1nc2ccccc2[nH]1 | 1.35 | -0.49 | 1.33
40 | CC(C)CCNC(=O)C1Cc2c([nH]c3cc(Br)ccc23)C2(CCN(CCc3ccccc3)CC2)N1 (configuration not stated) | 3.44 | 2.47 | -3.76
41 | c1ccc2ncc(CNCCCCCCCCNCc3cnc4ccccc4c3)cc2c1 | -0.67 | -0.08 | 0.09
42 | COc1ccc2c(N/N=C/c3cccc([N+](=O)[O-])c3)cc(C)nc2c1 | 1.12 | 4.05 | 0.63
43 | CCc1cn2c3c(cc(C(=O)N[C@@H](Cc4ccccc4)[C@H](O)CNC(C)(C)c4cccc(OC)c4)cc13)N(C)S(=O)(=O)C2 | 1.01 | 1.91 | 0.96
44 | CS(=O)(=O)c1ccc(CNCc2ccc(-c3ccc(-c4nc5cc(C(F)(F)F)ccc5[nH]4)cc3)cc2)cc1 | 2.96 | 1.96 | 2.3
45 | c1cncc(CCNCc2ccc(-c3ccc(CNC4Cc5ccccc5C4)cc3)cc2)c1 | 5.14 | 3.57 | 3.87
46 | CN1CCN(Cc2ccc(OCc3cccc(COc4ccc(CN5CCN(C)CC5)cc4I)c3)c(I)c2)CC1 | 1.53 | 0.72 | -0.68
47 | CC(C)(C)C(C)(C)Cc1ccc(O)c(CN2CCN(c3ccccc3)CC2)c1 | 0.82 | -0.41 | -0.38
48 | Oc1ccc2[nH]c(-c3cccc(F)c3)nc2c1CN1CCCC1 | 4.75 | 3.49 | 1.21
49 | Fc1ccc(C(OCC2CCCN(Cc3cccc4cccnc34)C2)c2ccc(F)cc2)cc1 (configuration not stated) | 2.49 | 0.62 | -2.6
